Records with an inconclusive call do not appear. Entries that show only a call come without a potency. A number with no mark means an inactive call. Calls of active or inactive are those of the source. Unless noted, calls come from the whole dose curve.

Test system in the first assay: not listed separately
The assay is described as follows: qHTS for Inhibitors of the Functional Ribonucleoprotein Complex (vRNP) of Lymphocytic Choriomeningitis Arenaviruses (LCMV): Viability assay - alamar blue signal for LCMV Primary Screen (AID 1347085; calls by dose curve; tested in HEK293 reporter line; note: nearly all actives have a fitted effect of over 80% in size). Particulars: alamar blue viability counter-screen, LCMV vRNP screen cells; series mostly up to 57.5 µM.
As to `O=C(/C=C/c1ccccc1)OCc1ccccc1`, the Potency result is “inactive”.
On the same count and under the same terms, in the case of `O=C(c1ccccc1)c1ccccc1` it was “inactive”.
On the same count and under the same terms, in the case of `CCCCCCCCCCCCCCCCCCO` it was “inactive”.
The same measure, in the same setting: in the case of `Cn1c(=O)c2[nH]c(Br)nc2n(C)c1=O` it was “inactive”; in that of `Nc1c[n+](N2CCOCC2)no1`, “inactive”; in that of `O=C(O)c1cc(=O)c2ccccc2o1`, “inactive”.
Take `CC1(C)OC(=O)NC1=O`: the Potency entry is “inactive”.
With `CC(=O)Oc1cc(C(C)C)c(OCCN(C)C)cc1C`, the Potency result is “inactive”.
In the case of `O=C(O)CN(CCN(CC(=O)O)CC(=O)O)CCN(CC(=O)O)CC(=O)O`, the Potency entry was “inactive”.
Still for that read-out and setting: in the case of `CCCCCCCCCCCCOCCO` it was “inactive”; in that of `OC[C@H]1O[C@@H](n2cnc3c2NC=NC[C@H]3O)C[C@@H]1O`, “inactive”; in that of `O=C(OOC(=O)c1ccccc1)c1ccccc1`, “inactive”.
In the case of `CC(=O)Nc1c(I)cc(I)c(C(=O)O)c1I`, the Potency result is “inactive”.
On the same count and under the same terms, the entry for `CCN(CC)S(=O)(=O)c1ccc(C(=O)O)cc1` is “inactive”; for `CC(=O)Nc1ncc([N+](=O)[O-])s1` it is “inactive”.
Same read-out and setting: in the case of `Cc1cccc(C)c1NC(=O)CN1CCCCCC1` it was “inactive”.
Regarding `Nc1ccc(/C=C/c2ccc(N)cc2S(=O)(=O)O)c(S(=O)(=O)O)c1`, the activity change, negative = lower viability was 0.0811% [at 0.757 µM].
Regarding `CC(=O)N[C@@H](CC(C)C)C(=O)O`, the Potency entry was “inactive”.
On the same count and under the same terms, in the case of `CC(C)(Oc1ccc(C2CC2(Cl)Cl)cc1)C(=O)O` (stereo unspecified) it was “inactive”.
On the same count and under the same terms, the entry for `O=C(O)CSCC(=O)NC1CCSC1=O` (stereo unspecified) is “inactive”; for `Nc1nc(N)nc(-c2cc(Cl)ccc2Cl)n1` it is “inactive”; for `CCCOC(=O)c1ccccc1` it is “inactive”.
Still for that read-out and setting: in the case of `CC(=O)Oc1cccc(O)c1` it was “inactive”; in that of `Cc1scc2c1N(C(=O)CN1CCN(C)CC1)c1ccccc1NC2=O`, “inactive”; in that of `CO[C@]12C[C@@H](COC(=O)c3cncc(Br)c3)CN(C)[C@@H]1Cc1cn(C)c3cccc2c13`, “inactive”.
Consider `COC(=O)N/N=C/c1c[n+]([O-])c2ccccc2[n+]1[O-]`, for which the Potency entry is “inactive”.
In the case of `CCN1CCC[C@H]1CNC(=O)c1c(O)c(Cl)cc(Cl)c1OC`, the Potency result is “inactive”.
Turning to `Nc1ccc(S(=O)(=O)NCc2ccccc2)cc1`, the Potency result is “inactive”.
The same measure, in the same setting: in the case of `Oc1ccc(OCc2ccccc2)cc1` it was “inactive”; in that of `CCN(CC)C(=O)c1ccc(O)c(OC)c1`, “inactive”; in that of `CCC(C)(CN(C)C)OC(=O)c1ccccc1` (stereo unspecified), “inactive”.
For the molecule `OC1(c2ccc(Cl)cc2)CCNCC1`, the Potency entry is “inactive”.
The same measure, in the same setting: the entry for `CSCC[C@H](NC(=O)[C@H](Cc1c[nH]c2ccccc12)NC(=O)CCNC(=O)OC(C)(C)C)C(=O)N[C@@H](CC(=O)O)C(=O)N[C@@H](Cc1ccccc1)C(N)=O` is “inactive”; for `CCCc1c(OCCCCc2nn[nH]n2)ccc(C(C)=O)c1O` it is “inactive”; for `Cc1c(NC(C)C)c(=O)n(-c2ccccc2)n1C` it is “inactive”.
On the same count and under the same terms, in the case of `CCCCNC(=O)NS(=O)(=O)c1ccc(N)cc1` it was “inactive”; in that of `OC[C@@H](O)[C@@H](O[C@@H]1O[C@H](CO)[C@H](O)[C@H](O)[C@H]1O)[C@H](O)[C@@H](O)CO`, “inactive”; in that of `Cn1cc(S(C)=O)c(=O)c2ccc(F)cc21` (stereo unspecified), “inactive”.

The target of the next assay is Nucleoprotein (Lymphocytic choriomeningitis virus (strain Armstrong)) (UniProt P09992). The assay is described as follows: qHTS for Inhibitors of the Functional Ribonucleoprotein Complex (vRNP) of Lymphocytic Choriomeningitis Arenaviruses (LCMV): LCMV Primary Screen - GLuc reporter signal (AID 1347086). Note: nearly all actives have a fitted effect of over 70% in size. The conditions noted are these: LCMV minigenome vRNP cell assay, Gaussia luciferase reporter; series mostly up to 57.5 µM.
Chain of Nucleoprotein (Lymphocytic choriomeningitis virus (strain Armstrong)) (P09992 whole entry, looked up): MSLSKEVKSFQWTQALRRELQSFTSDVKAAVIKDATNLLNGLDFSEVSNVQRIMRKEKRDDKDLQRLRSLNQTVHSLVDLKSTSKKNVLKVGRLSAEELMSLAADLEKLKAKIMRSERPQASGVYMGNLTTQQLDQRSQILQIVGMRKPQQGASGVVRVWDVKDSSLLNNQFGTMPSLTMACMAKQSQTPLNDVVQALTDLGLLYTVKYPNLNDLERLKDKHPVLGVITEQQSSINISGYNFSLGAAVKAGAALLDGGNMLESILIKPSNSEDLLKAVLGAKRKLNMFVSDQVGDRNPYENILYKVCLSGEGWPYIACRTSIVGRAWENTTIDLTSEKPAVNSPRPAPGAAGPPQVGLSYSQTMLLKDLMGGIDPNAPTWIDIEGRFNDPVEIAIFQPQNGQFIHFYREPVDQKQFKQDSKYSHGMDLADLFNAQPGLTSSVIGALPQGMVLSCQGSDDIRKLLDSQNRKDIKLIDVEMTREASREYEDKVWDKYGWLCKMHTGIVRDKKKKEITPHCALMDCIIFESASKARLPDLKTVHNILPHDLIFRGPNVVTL
Regarding `O=C(/C=C/c1ccccc1)OCc1ccccc1`, the Potency result is “inactive”.
The same measure, in the same setting: the entry for `O=C(c1ccccc1)c1ccccc1` is “inactive”.
`CCCCCCCCCCCCCCCCCCO`: the Potency result was “inactive”.
On the same count and under the same terms, the entry for `Cn1c(=O)c2[nH]c(Br)nc2n(C)c1=O` is “inactive”; for `Nc1c[n+](N2CCOCC2)no1` it is “inactive”.
As to `O=C(O)c1cc(=O)c2ccccc2o1`, the Potency entry is “inactive”.
The same measure, in the same setting: the entry for `CC1(C)OC(=O)NC1=O` is “inactive”.
On to `CC(=O)Oc1cc(C(C)C)c(OCCN(C)C)cc1C`, for which the Potency result was “inactive”.
Same read-out and setting: the entry for `O=C(O)CN(CCN(CC(=O)O)CC(=O)O)CCN(CC(=O)O)CC(=O)O` is “inactive”; for `CCCCCCCCCCCCOCCO` it is “inactive”.
Turning to `OC[C@H]1O[C@@H](n2cnc3c2NC=NC[C@H]3O)C[C@@H]1O`, the Potency result was “inactive”.
As for `O=C(OOC(=O)c1ccccc1)c1ccccc1`, the Potency result is “inactive”.
The same measure, in the same setting: in the case of `CC(=O)Nc1c(I)cc(I)c(C(=O)O)c1I` it was “inactive”; in that of `CCN(CC)S(=O)(=O)c1ccc(C(=O)O)cc1`, “inactive”.
Regarding `CC(=O)Nc1ncc([N+](=O)[O-])s1`, the Potency entry was “inactive”.
For `Cc1cccc(C)c1NC(=O)CN1CCCCCC1`, the Potency entry is “inactive”.
Consider `Nc1ccc(/C=C/c2ccc(N)cc2S(=O)(=O)O)c(S(=O)(=O)O)c1`, for which the activity change, negative = inhibition is 15.6% [at 0.757 µM].
On to `CC(=O)N[C@@H](CC(C)C)C(=O)O`, for which the Potency entry was “inactive”.
As to `CC(C)(Oc1ccc(C2CC2(Cl)Cl)cc1)C(=O)O` (stereo unspecified), the Potency entry is “inactive”.
The same measure, in the same setting: the entry for `O=C(O)CSCC(=O)NC1CCSC1=O` (stereo unspecified) is “inactive”.
On the same count and under the same terms, the entry for `Nc1nc(N)nc(-c2cc(Cl)ccc2Cl)n1` is “inactive”; for `CCCOC(=O)c1ccccc1` it is “inactive”; for `CC(=O)Oc1cccc(O)c1` it is “inactive”.
Still for that read-out and setting: the entry for `Cc1scc2c1N(C(=O)CN1CCN(C)CC1)c1ccccc1NC2=O` is “inactive”; for `CO[C@]12C[C@@H](COC(=O)c3cncc(Br)c3)CN(C)[C@@H]1Cc1cn(C)c3cccc2c13` it is “inactive”.
For `COC(=O)N/N=C/c1c[n+]([O-])c2ccccc2[n+]1[O-]`, the Potency entry is “inactive”.
Still for that read-out and setting: in the case of `CCN1CCC[C@H]1CNC(=O)c1c(O)c(Cl)cc(Cl)c1OC` it was “inactive”; in that of `Nc1ccc(S(=O)(=O)NCc2ccccc2)cc1`, “inactive”; in that of `Oc1ccc(OCc2ccccc2)cc1`, “inactive”.
Still for that read-out and setting: in the case of `CCN(CC)C(=O)c1ccc(O)c(OC)c1` it was “inactive”.
Regarding `CCC(C)(CN(C)C)OC(=O)c1ccccc1` (stereo unspecified), the Potency entry was “inactive”.
Consider `OC1(c2ccc(Cl)cc2)CCNCC1`, for which the Potency result is “inactive”.
`CSCC[C@H](NC(=O)[C@H](Cc1c[nH]c2ccccc12)NC(=O)CCNC(=O)OC(C)(C)C)C(=O)N[C@@H](CC(=O)O)C(=O)N[C@@H](Cc1ccccc1)C(N)=O`: the Potency entry is “inactive”.
On the same count and under the same terms, in the case of `CCCc1c(OCCCCc2nn[nH]n2)ccc(C(C)=O)c1O` it was “inactive”.
Consider `Cc1c(NC(C)C)c(=O)n(-c2ccccc2)n1C`, for which the Potency entry is “inactive”.
Consider `CCCCNC(=O)NS(=O)(=O)c1ccc(N)cc1`, for which the Potency entry was “inactive”.
Same read-out and setting: in the case of `OC[C@@H](O)[C@@H](O[C@@H]1O[C@H](CO)[C@H](O)[C@H](O)[C@H]1O)[C@H](O)[C@@H](O)CO` it was “inactive”; in that of `Cn1cc(S(C)=O)c(=O)c2ccc(F)cc21` (stereo unspecified), “inactive”.

(Values after PubChem BioAssay (NCATS).)
